# Screening data deposited in PubChem by National Center for Advancing Translational Sciences (NCATS).
# VDR inh = inhibitors of human vitamin D receptor | P11473 | VDR-SRC2-3 peptide fluorescence polarization, 2 h | Potency, µM, for inactives: max response, negative = inhibition, actives largely listed as inhibitors | 400,000 compounds, 0.93% hits | AID 504847
#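 Two reagent solutions held at 4 deg C in the dark were dispensed, compounds pinned at 23 nl, and the mixture incubated 2 h at room temperature. Read-out: fluorescence polarization of VDR–SRC2-3 peptide binding.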
# DT40 TDP1 CPT = growth inhibition of DT40 Tdp1-/-;hTDP1 cells with camptothecin (screen for TDP1 inhibitors) | chicken DT40 Tdp1-/-;hTDP1 cells + 20 nM CPT, ATP luminescence, 48 h | Potency, µM (titrated, usually from 46.2 µM), for the others: at the top dose activity change, negative = growth inhibition, most hits filed as inhibitors | 420,000 compounds, 12% hits | AID 686979; also: nearly all actives have a fitted effect of over 55% in size
#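 Chicken DT40 Tdp1-/- cells stably complemented with human TDP1 were seeded at 400 cells/well in medium containing 20 nM camptothecin, exposed to pin-transferred compounds, and grown at 37 °C for at least 48 hr. Viability was read as ATP luminescence.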
# DT40 TDP1 no CPT = qHTS for Inhibitors of human tyrosyl-DNA phosphodiesterase 1 (TDP1): qHTS in cells in absence of CPT; DT40 Tdp1-/- hTDP1 cells, no CPT, ATP luminescence, 48 h; Potency, µM (highest dose often 46.2 µM), for the others: at the top dose activity change, negative = growth inhibition, actives largely listed as inhibitors; 420,000 compounds, 15% hits; AID 686978, 2013; also: nearly all actives have a fitted effect of over 55% in size
#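 Growth kinetics read by CellTiter-Glo luminescence after ≥48 hr at 37 °C. Cells: DT40 Tdp1-/- stably carrying human TDP1, 400 per well, compound exposure in the absence of CPT (DMSO vehicle).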
# PLK1 PBD block = PLK1 (human) polo-box domain binding inhibition; AID 720504; Potency, µM, for inactives: max response, negative = inhibition, usual class: inhibitors; Plk1 PBD binding of FITC phosphopeptide, fluorescence polarization; 360,000 compounds, 2.8% hits; also: series mostly up to about 57 µM; nearly all actives have a fitted effect of over 65% in size
# KAT2A inh = blocks human GCN5L2 histone acetyltransferase. GCN5L2 HAT assay, ThioGlo1 CoA-SH fluorescence. Q92830. Potency, µM (highest dose often 58.9 µM), for inactives: at the highest dose activity change, negative = inhibition, usual class: inhibitors. AID 504327. 390,000 compounds, 0.21% hits
# Target sequence (Q92830 whole entry, looked up): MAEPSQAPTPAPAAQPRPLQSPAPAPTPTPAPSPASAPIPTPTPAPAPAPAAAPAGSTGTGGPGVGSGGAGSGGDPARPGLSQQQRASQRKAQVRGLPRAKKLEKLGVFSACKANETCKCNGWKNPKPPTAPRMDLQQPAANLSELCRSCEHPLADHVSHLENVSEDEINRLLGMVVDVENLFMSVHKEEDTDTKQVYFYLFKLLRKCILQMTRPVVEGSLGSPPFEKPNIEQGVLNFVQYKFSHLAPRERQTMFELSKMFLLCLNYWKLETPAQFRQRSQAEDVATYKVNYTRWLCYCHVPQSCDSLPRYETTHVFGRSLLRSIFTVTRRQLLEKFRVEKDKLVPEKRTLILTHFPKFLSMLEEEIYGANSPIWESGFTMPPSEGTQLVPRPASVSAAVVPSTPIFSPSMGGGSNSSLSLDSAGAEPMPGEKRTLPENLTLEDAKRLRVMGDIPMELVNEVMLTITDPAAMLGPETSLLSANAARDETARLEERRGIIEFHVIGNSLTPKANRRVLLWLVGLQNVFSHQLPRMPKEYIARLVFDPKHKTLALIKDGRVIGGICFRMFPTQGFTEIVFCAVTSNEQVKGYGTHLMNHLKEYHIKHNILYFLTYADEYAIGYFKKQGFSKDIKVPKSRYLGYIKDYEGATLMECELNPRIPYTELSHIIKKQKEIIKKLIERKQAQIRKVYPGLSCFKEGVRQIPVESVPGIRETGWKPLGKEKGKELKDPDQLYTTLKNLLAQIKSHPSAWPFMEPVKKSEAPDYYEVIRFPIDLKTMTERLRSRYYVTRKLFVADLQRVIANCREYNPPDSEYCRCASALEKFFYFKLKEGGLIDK
#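 Titration-based screen in which CoA formation is detected via maleimide probe ThioGlo1 (50uM) turning fluorescent on thiol reaction; substrates H3(1-25) 75uM and acetyl-CoA 70uM, GCN5L2 20nM, 20 min incubation at room temperature.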
# TDP1 inh = blocks human tyrosyl-DNA phosphodiesterase 1 | recombinant TDP1, AlphaScreen DNA substrate cleavage | Potency, µM (titrated, usually from 130 µM), inactives show at the highest dose activity change, negative = inhibition, usual class: inhibitors | 350,000 compounds, 0.28% hits | AID 485290; also: nearly all actives have a fitted effect of over 40% in size
#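 Steps: enzyme plus compound, 15 min RT; add biotin/phosphotyrosine-FITC oligonucleotide (15 nM final), react 5 min; add donor/acceptor beads (10 ug/ml final), 10 min; read AlphaScreen. Tdp1 at 1 nM final.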
# * marks the source's active call; other numbers are inactive results; u = inconclusive; x = no result given; ! = not active in a repeat; [ ] = dose if it differs, or a comment. In the library only some 18% were active in any assay of this set; here they are far more common. Calls follow the shape of the dose curve; as a rule, active = well fitted curve in the direction sought with a large enough effect; inconclusive = small, poorly fitted or top-dose-only effect, or another doubt; inactive = no such curve, though single readings can be large; an effect the other way counts as inactive or inconclusive. % is scaled to controls: 0 for no effect and ±100 for the full control effect; potency is read from the fitted curve at half-maximal effect.
SMILES,VDR inh,DT40 TDP1 CPT,DT40 TDP1 no CPT,PLK1 PBD block,KAT2A inh,TDP1 inh
CCc1ccccc1Nc1nn2c(=O)c3ccc(C(=O)NCc4ccc(C)cc4)cc3nc2s1,4%,u,8.2µM*,x,3%,0%
COC(=O)c1ccc(=O)c2nc3/c(=C/O)c(O)cc(=O)c3[nH]c12,-11%,21µM*,u,19µM*,u,u
Cc1cc(C(=O)NCc2nc(-c3cccc(NC(=O)c4ccccc4)c3)oc2C)nc(C)n1,x,-4%[9.04 µM],-18%,x,x,x
CC(C)[C@H](NC(N)=O)C(=O)Nc1cccc(S(=O)(=O)N2CCOCC2)c1,-19%,-1%,-17%,u,-2%,1%
Cc1cccc(NC(=O)N2CCCc3ccccc32)c1C,15%,-19%,-5%,3%,u,2%[56.1 µM]
NC(=O)c1nsc(C(=O)N(Cc2cccnc2)C(C(=O)NCc2ccc(F)cc2)c2ccc(O)cc2)c1N (centres undefined),9%,2%,-21%,1%,-6%,x
COc1ccccc1CNC(=O)CN1C(=O)NC2(CCC(C)CC2)C1=O (centres undefined),-2%,15%,-1%,-7%,2%,0%
O=c1oc2cc(O)ccc2s1,28µM*!,u,u,-19%,-3%,-7%[56.1 µM]
COC(=O)[C@@]12C[C@@H](CC(=O)N3CCN(C(=O)C4CC4)CC3)C(=O)N(Cc3ccccc3)C1=CCC(C)(C)C2,x,u,u,-4%,x,x
CCc1nc2c(OCC3COc4ccccc4O3)cccn2c1N(C)C(=O)c1ccccc1F (centres undefined),x,21µM*,21µM*,-6%,x,x
CC(C)c1ccc(NC(=O)c2ccc(NC3=NC4CS(=O)(=O)CC4S3)cc2)cc1 (centres undefined),5%,2%,25%,-2%,12%,x
O=S(=O)(c1ccc(Cl)cc1)N1CCCc2ccccc21,-10%,-21%,-25%,-5%,-1%,x
C/C(=N\NC(=O)c1c(Br)c(C)nn1C)c1ccc(NC(=O)c2ccoc2C)cc1,-11%,-3%,23µM*,-3%,-1%,6%
COc1ccc(C(=O)NCc2nc(-c3ccccc3NC(=O)c3cc(C)oc3C)oc2C)cc1F,x,25%,3%,x,x,x
NNC(=O)c1cc2ccccc2cc1O,-9%,-8%,u,-18%,-2%,7%
Cc1ccc(CNc2ncnc3ccc(-c4ccc5c(c4)OCO5)cc23)s1,x,x,x,x,x,2%
Cc1ccc(-c2nn3c(-c4ccco4)nnc3c3ccccc23)cc1S(=O)(=O)N1CCOCC1,x,x,x,x,-2%,6%
CCOc1ccccc1-c1nc2c(s1)CCc1onc(-c3ccc(OC)cc3)c1-2,-14%,u,-24%,-10%,x,x
COc1ccccc1C(=O)Nc1cccc(N2CCC(NCc3cnn(-c4ccccc4)n3)CC2)c1,x,-9%[9.04 µM],u,x,x,x
CC(=O)Nc1ccc(NC(=O)c2cc(-n3cnnc3)ccc2Cl)cc1,-14%,2%,1%,-1%,-19%,-5%
Cc1noc(C)c1S(=O)(=O)Nc1ccc2c(c1)C(=O)N([C@@H](C)CO)C[C@@H](C)[C@@H](CN(C)CC1CCCCC1)OCCCC[C@@H](C)O2,x,23µM*,15µM*,-17%,x,x
CC(C)c1ccc(CN2C(=O)NC3(CCCCCC3)C2=O)cc1,-17%,u,u,27µM*,-7%,4%
CC(C)(C)n1nnnc1C(c1ccccc1)N1CCCN(Cc2ccc(F)cc2)CC1 (centres undefined),x,u,u,-12%,x,x
COc1ccc(OC)c(C(c2nnnn2Cc2ccccc2)N2CCN(C3CCCCC3)CC2)c1 (centres undefined),5%,18µM*,u,-2%,-14%,3%
COc1ccc(N2CCN(C(=O)CSc3ccccc3N)CC2)cc1,-4%,-48%,u,24µM*,-12%,-2%
SMILES,VDR inh,DT40 TDP1 CPT,DT40 TDP1 no CPT,PLK1 PBD block,KAT2A inh,TDP1 inh
Cc1cccc(NC(=O)c2oc3c(c2C)C(=O)CC(C)(C)C3)n1,3%,12µM*,5.2µM*,-8%,0%,5%
COc1ccc(CC(=O)NCCc2csc(-c3cccc(C)c3)n2)cc1,0%,u,u,x,-6%,9%
COC(=O)CC1C(=O)NCCN1C(=O)c1cc([N+](=O)[O-])ccc1Cl (centres undefined),-26%,8%,5%,-6%,-14%,6%
CCCCNc1cc(NC(C)=O)cc2cc(OC)c(OC)cc12,13%,18µM*,u,-14%,-2%,3%
Cc1c(Cl)cccc1NC(=O)CSc1nc(=O)n(CCCN2CCOCC2)c2c1CCCC2,x,-27%,u,-5%,x,x
Cc1ncc(N=Nc2ccc(F)cc2)c(-c2ccc(Cl)cc2)n1,7%,9%,2%,-4%,-2%,3%
Cn1c(N)c(C#N)c2c(c1=S)COC(C)(C)C2,-3%,-5%,-1%,-8%,0%,2%
CCS(=O)(=O)N1CCN(c2ccnc3cc(Cl)ccc23)CC1,-1%,-8%,u,-13%,-5%,0%
O=C(COc1cccc2ccccc12)NNC(=O)c1cnccn1,-5%,u,16µM*,0%,0%,8%
CCOC(=O)[C@]12CCC=C1N(CCC1=CCCCC1)C(=O)[C@H](CC(=O)N1CCCCC1)C2,x,18µM*,13µM*,-8%,x,x
COc1ccc(CC(=O)N2CCc3cc(OC)c(OC)cc3C2COc2cc(C)cc(C)c2)cc1OC (centres undefined),14%,18µM*,18µM*,x,0%,13%
COc1ccc(N(C(=O)c2snc(C(N)=O)c2N)C(C(=O)NC2CCCC2)c2cc(OC)ccc2OC)c(OC)c1 (centres undefined),7%,23µM*,29µM*,-19%,-5%,2%
CN1CCN(c2nc3cc(C(F)(F)F)ccc3n3cccc23)CC1,-6%,u,21µM*,-8%,-19%,8%[56.1 µM]
Cc1[nH][nH]c(=O)c1C(c1c(C)[nH][nH]c1=O)c1cn(Cc2ccc(Cl)c(Cl)c2)c2ccccc12,u,2.1µM*,2.1µM*,u,-2%,11%
Cc1ccc2c(c1)C1(C(=O)N2)N2CCCC2C(C(=O)c2ccc3ccccc3c2)C12C(=O)Nc1ccccc12 (centres undefined),-15%,16µM*,u,-9%,-19%,8%
COc1ccccc1CCNC(=O)c1cnn2c(C(F)F)cc(C)nc12,-18%,21µM*,23µM*,-3%,-3%,3%
O=c1c(O)c(-c2ccccc2)oc2ccccc12,-12%,u,9.2µM*,-5%,-17%,-9%[56.1 µM]
